Among the test systems are SK-MEL-2 melanoma; EKVX NSCLC; SN12C renal; UO-31 renal; TK-10 renal; ACHN renal; A498 renal; CCRF-CEM leukemia; MOLT-4 leukemia; CAKI-1 renal.
What all share (test): NCI-60 one-dose screen, 48 h (100 = growth as untreated, 0 = no growth, -100 = all killed)
Conditions in all cases: 10 µM unless noted

The panel holds about 83,000 compounds, 20% with a hit somewhere; the sample as a whole holds those more often.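 Cell lines were cultured in 96-well plates, exposed to a single compound concentration, and assessed for percent growth 48 hours later.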 Values without a mark were called inactive. Activity calls are given as the source filed them. The calls were made as follows: active = growth percent below 10; inactive = the rest.

As to `CCCCC[C@H]1CC=C2C(=O)C=C[C@@H]2CC=CCCCC(=O)O[C@@H](CCCCC)CC=C2C(=O)C=C[C@@H]2CC=CCCCC(=O)O[C@@H](CCCCC)CC=C2C(=O)C=C[C@@H]2CC=CCCCC(=O)O1`, the growth is -38.4% [8.75 µM] (active) in the test on SK-MEL-2 melanoma; 22.4% [8.75 µM] in the test on EKVX NSCLC; -10.5% [8.75 µM] (active) with SN12C renal; -96.7% [8.75 µM] (active) with UO-31 renal; 31.6% [8.75 µM] in the test on TK-10 renal; -11.6% [8.75 µM] (active) in the test with ACHN renal. In addition, the values for the growth with A498 renal, with CCRF-CEM leukemia and with MOLT-4 leukemia were -13.8% [8.75 µM] (active), 7.92% [8.75 µM] (active) and 3.57% [8.75 µM] (active), respectively.
For `COc1ccc2c(c1)c(-c1nc(-c3c[nH]c4ncccc34)cs1)cn2CCN`, the growth with SK-MEL-2 melanoma is 75.2%; with EKVX NSCLC it was 50.1%; in the test on SN12C renal it was 78.2%; in the test with UO-31 renal, 48.5%; in the test on TK-10 renal, 71.9%; in the test with ACHN renal, 41.3%. Moreover, the growth is 72.2% with A498 renal, 55.8% in the test on CCRF-CEM leukemia and 46.4% with MOLT-4 leukemia.
For the molecule `COc1ccc2c(c1)c(-c1nc(-c3c[nH]c4ncccc34)cs1)cn2CCNC(=O)OC(C)(C)C`, the growth with SK-MEL-2 melanoma is 86.6%; with EKVX NSCLC, 55.6%; in the test with SN12C renal, 84.8%; with UO-31 renal it was 49.3%; in the test on TK-10 renal it was 89.2%; in the test with ACHN renal it was 67.9%. Moreover, the growth with A498 renal was 85.3%; in the test with CCRF-CEM leukemia it was 48.2%; with MOLT-4 leukemia, 55.7%.
Consider `CCCCC[C@H]1C/C=C2/C(=O)C(Cl)=C[C@@H]2C/C=C\CCCC(=O)O[C@@H](CCCCC)C/C=C2/C(=O)C(Cl)=C[C@@H]2C/C=C\CCCC(=O)O1`, for which the growth with SK-MEL-2 melanoma was -46% (active); in the test with EKVX NSCLC, 5.48% (active); in the test with SN12C renal, -42.2% (active); in the test on UO-31 renal, -89.9% (active); with TK-10 renal it was -20.2% (active); with ACHN renal, -93% (active). Further, the growth is -77.4% (active) with A498 renal, 0.433% (active) in the test with CCRF-CEM leukemia and 3.32% (active) with MOLT-4 leukemia.
For `Cc1cc(N(CCCNc2ccnc3cc(Cl)ccc23)Cc2ccco2)nc(N2CCOCC2)n1`, the growth with SK-MEL-2 melanoma is 93.2%; in the test with EKVX NSCLC it was 67.6%; with SN12C renal it was 67.4%; with UO-31 renal it was 46.8%; in the test on TK-10 renal it was 110%; in the test on ACHN renal it was 95.3%. In addition, the growth is 59.1% with A498 renal, 69.2% with CCRF-CEM leukemia and 63.7% in the test with MOLT-4 leukemia.
For the molecule `Cc1cc(N2CCCC2)nc(N(CCNc2ccnc3cc(Cl)ccc23)Cc2ccco2)n1`, the growth with SK-MEL-2 melanoma is 77.1%; in the test on EKVX NSCLC, 36.1%; with SN12C renal, 28.8%; in the test on UO-31 renal, 10.8%; in the test with TK-10 renal, 63.8%; in the test with ACHN renal it was 39.6%. The growth in the test on A498 renal was 26.9%; with CCRF-CEM leukemia, 11%; with MOLT-4 leukemia it was -9.45% (active).
For `COc1cc2nc(Cl)nc(Nc3cccc(C(=O)/C=C/c4ccc(F)cc4)c3)c2cc1OC`, the growth is 93.9% in the test with SK-MEL-2 melanoma; 71.1% in the test on EKVX NSCLC; 51.6% in the test with SN12C renal; 53.9% in the test on UO-31 renal; 155% in the test with TK-10 renal; 20% in the test with ACHN renal. In addition, the growth in the test on A498 renal is 86.5%; in the test on CCRF-CEM leukemia it was 15.5%; in the test with MOLT-4 leukemia, 35.7%.
As for `COC(=O)CNc1nc(N(C)O)nc(N(C)O)n1`, the growth with SK-MEL-2 melanoma was 113%; with EKVX NSCLC, 48.2%; in the test on SN12C renal it was 49.8%; in the test on UO-31 renal it was 35.6%; with ACHN renal it was 23.8%; in the test on CAKI-1 renal, 34.1%. For the same molecule, the growth with A498 renal is 34.5%; with CCRF-CEM leukemia, 15.5%; in the test with MOLT-4 leukemia, 25.9%.
`COc1ccc(C2=NN(c3nc(-c4ccc(OC)cc4)c(C#N)c(=O)n3C)C(=O)CC2)cc1`: the growth in the test with SK-MEL-2 melanoma was 98.4%; in the test with EKVX NSCLC, 107%; with SN12C renal it was 88.8%; in the test on UO-31 renal, 85.9%; in the test with ACHN renal, 101%; in the test on CAKI-1 renal it was 96%. Besides, the growth is 91% with CCRF-CEM leukemia and 96.6% in the test on MOLT-4 leukemia.
In the case of `CCC(=O)c1c(C)[nH]c(C)c1C`, the growth is 16.6% in the test with SK-MEL-2 melanoma; 103% in the test with EKVX NSCLC; 95.5% in the test with SN12C renal; 67.1% with UO-31 renal; -33.4% (active) in the test on ACHN renal; 46.4% with CAKI-1 renal. Moreover, the values for the growth with A498 renal, in the test with CCRF-CEM leukemia and with MOLT-4 leukemia were 103%, 98.5% and 84%, respectively.
As for `Clc1ccc2[nH]cc(-c3nc(-c4c[nH]c5ncccc45)cs3)c2c1`, the growth in the test on SK-MEL-2 melanoma was 48.1%; in the test on EKVX NSCLC it was 42.7%; in the test on SN12C renal it was 56.7%; in the test on UO-31 renal, 22.2%; with ACHN renal it was 25.9%; in the test with CAKI-1 renal, 17.1%. For the same molecule, the figures for the growth with A498 renal, in the test with CCRF-CEM leukemia and in the test with MOLT-4 leukemia were 60.2%, 31.2% and 16.1%, respectively.
In the case of `C=C1C(=O)O[C@H]2[C@H]1CC/C(COC(=O)NCc1cc3ccccc3[nH]1)=C\CC[C@@]1(C)O[C@@H]21`, the growth in the test with SK-MEL-2 melanoma was 52.7%; in the test with EKVX NSCLC, 54.7%; with SN12C renal it was -56.8% (active); in the test on UO-31 renal it was -100% (active); in the test with TK-10 renal, -54.8% (active); in the test with ACHN renal, -75.9% (active). The growth in the test with CCRF-CEM leukemia was 2.95% (active); in the test with MOLT-4 leukemia it was 1.8% (active).
With `CCCNc1nc(N(C)O)nc(N(C)O)n1`, the growth in the test with SK-MEL-2 melanoma was 74.1%; in the test on EKVX NSCLC it was 36.9%; with SN12C renal it was 47.1%; in the test on UO-31 renal, 21.7%; in the test on ACHN renal it was 14.5%; with CAKI-1 renal, 25%. Besides, the growth in the test with A498 renal was 22.3%; with MOLT-4 leukemia, 14.8%.
As to `CCCCCC1CCCCN1C(=O)OCC` (stereo not drawn), the growth with SK-MEL-2 melanoma is 94.9%; in the test with EKVX NSCLC, 124%; with SN12C renal, 102%; in the test with TK-10 renal it was 100%; in the test on ACHN renal, 98.8%; in the test with CAKI-1 renal, 99.4%. Moreover, the growth was 91.4% in the test on A498 renal, 96.6% in the test with CCRF-CEM leukemia and 79.9% with MOLT-4 leukemia.

Source of the values: PubChem BioAssay (NCI).
